Consider seven compounds from PubChem BioAssay (Tox21).

Experiment [1] can be described thus: Human pregnane X receptor (PXR) small molecule agonists, qHTS cell viability counter screen (AID 1346977). Also: nearly all actives have a fitted effect of over 50% in size. The method, boiled down: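 Readout is CellTiter-Fluor fluorescence from PXR-Luc HepG2 cells. Plated cells rested 5hr, then were treated with compounds for 24hr at 37C and 5% CO2, with reagent present during the last hour.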
Experiment [2] can be described thus: Caspase-3/7 induction in HepG2 cells by small molecules, qHTS assay (AID 1346978). Also: nearly all actives have a fitted effect of over 15% in size. The method in brief:
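Wild-type HepG2 cells (2,000/well) were settled 5 h at 37 C, 5% CO2, then exposed to compounds in DMSO for 17 h. Caspase-3/7 activity was read by luminescence 30 min after adding Caspase-Glo 3/7 reagent at room temperature.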

Experiment [3] in a line: Caspase-3/7 induction in CHO-K1 cells by small molecules, qHTS assay (AID 1346980). Also: nearly all actives have a fitted effect of over 15% in size. The method, boiled down:
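Wild-type cells were seeded at 1,500 per well and settled 5 hr at 37 C, 5% CO2, then exposed to DMSO-dissolved compounds for 17 hr. Caspase-Glo 3/7 reagent was added, and luminescence was read after 30min at room temperature.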

Experiment [4] in a line: Caspase-3/7 induction in HepG2 cells by small molecules, qHTS cell viability counter screen (AID 1346981). Also: series mostly up to about 92 µM; nearly all actives have a fitted effect of over 30% in size. The method, boiled down: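 Counter screen for cytotoxicity: HepG2 exposed 16 hr to compounds, then CellTiter-Fluor viability signal (fluorescence, 1 hr reagent incubation).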
Experiment [5] has as its target Cytochrome P450 2C19 (Homo sapiens) (UniProt P33261). Description: Cytochrome P450 Family 2 Subfamily C Member 19 (CYP2C19) small molecule antagonists: luciferase reporter qHTS assay (AID 1671197). Also: nearly all actives have a fitted effect of over 65% in size. Also: potency is read from the fitted curve at half-maximal effect. The method in brief:
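Enzyme-substrate mix with proluciferin substrate (P450-Glo CYP2C19 system) preincubated with compounds 10 min at room temperature; NADPH regeneration solution added, 37C for 1 h; detection reagent stops reaction, luminescence read after 20 min. Ketoconazole positive control.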

The target in experiment [6] is Cytochrome P450 2C9 (Homo sapiens) (UniProt P11712). Description: Cytochrome P450 Family 2 Subfamily C Member 9 (CYP2C9) small molecule antagonists: luciferase reporter qHTS assay (AID 1671198). Also: nearly all actives have a fitted effect of over 50% in size. Also: potency is read from the fitted curve at half-maximal effect. The method, boiled down:
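CYP2C9 activity was measured with a P450-Glo proluciferin substrate. Enzyme–substrate mix was held with compound for 10 min at room temperature, then NADPH regeneration solution was added for 1 h at 37C. Luciferin product was read as luminescence.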

The target in experiment [7] is Cytochrome P450 1A2 (Homo sapiens) (UniProt P05177). Description: Cytochrome P450 Family 1 Subfamily A Member 2 (CYP1A2) small molecule antagonists: luciferase reporter qHTS assay (AID 1671199). Also: nearly all actives have a fitted effect of over 50% in size. Also: potency is read from the fitted curve at half-maximal effect. The method in brief: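 Signal from luciferin formed by CYP1A2 from a proluciferin substrate is read as luminescence, expressed in relative luminescence units. Compounds sit with enzyme 10 min, NADPH-driven reaction runs 1 h, all at room temperature.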

Experiment [8] concerns the target Voltage-gated inwardly rectifying potassium channel KCNH2 (Homo sapiens) (UniProt Q12809). Description: Human Ether-a-go-go-Related Gene (hERG) channel small molecule antagonists: fluorescence cell-based qHTS assay (AID 1671200).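 Also: hERG-expressing U2OS cells given a thallium stimulus after FluxOR II dye loading; series mostly up to about 77 µM; nearly all actives have a fitted effect of over 50% in size.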 The method in brief:
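Measured: Tl+ flux via fluorescence (480/540 nm) in hERG-expressing U2OS cells after 1 h dye loading at room temperature.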

For experiment [9], the target named is Cytochrome P450 3A4 (Homo sapiens) (UniProt P08684). Description: Cytochrome P450 Family 3 Subfamily A Member 4 (CYP3A4) small molecule antagonists: luciferase reporter qHTS assay (AID 1671201). The method, boiled down:
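Setup: enzyme-substrate mix, compound pin transfer, 10 min RT. Reaction: NADPH regeneration solution, 1 h RT. Readout: detection reagent stops turnover, luminescence measured after 20 min, expressed in relative luminescence units.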

Experiment [10] deals with Nuclear receptor subfamily 1 group I member 2 (Homo sapiens) (UniProt O75469). Description: Human pregnane X receptor (PXR) small molecule agonists, qHTS assay (AID 1346982). Also: nearly all actives have a fitted effect of over 35% in size. Also: potency is read from the fitted curve at half-maximal effect. The method, boiled down: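 Luminescence (ONE-Glo, 30 min RT) after 24 hr compound exposure of PXR-Luc HepG2 cells; cells rested 5 hr post-plating in 5% charcoal-stripped FBS medium.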
Experiment [11] concerns the target Acetylcholinesterase (Homo sapiens) (UniProt P22303). Description: Acetylcholinesterase (AChE) small molecule antagonists: colormetric cell-based qHTS assay (AID 1347395; calls by dose curve; also: nearly all actives have a fitted effect of over 30% in size). The method, boiled down: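 Neuroblastoma line SH-SY5Y supplied the enzyme; cells were preincubated with compound for 30 min at 37 C and 5% CO2. Acetylthiocholine with DTNB was then added for 90 min at 37 C, and thiocholine was measured by colour.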

Experiment [12] shares this target. Description: Acetylcholinesterase (AChE) small molecule antagonists: enzyme-based qHTS assay (AID 1347397; calls by dose curve; also: nearly all actives have a fitted effect of over 55% in size). The following applies: Potency: AChE enzyme activity inhibition; outcome: AChE enzyme activity inhibition. The method in brief:
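Human recombinant acetylcholinesterase; substrate acetylthiocholine; thiocholine quantified with DTNB (colorimetric). Compound preincubation 30 min RT; reaction 10 min RT.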

Experiment [13] has the same target. Description: Acetylcholinesterase (AChE) small molecule antagonists: enzyme-based qHTS assay with human liver microsomes (AID 1347399; calls by dose curve; also: nearly all actives have a fitted effect of over 60% in size). The following applies: Potency: qHTS inhibition; outcome: qHTS inhibition. The method in brief:
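Recombinant human AChE (50 mU/mL in the enzyme mix) and human liver microsomes (0.25 mg/mL final) were preincubated with compound and NADPH (0.25 mg/mL final) for 30 min at 37 C. Acetylthiocholine/DTNB was then added; thiocholine was read colorimetrically after 10 min at room temperature.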

The target in experiment [14] is Cytochrome P450 2D6 (Homo sapiens) (UniProt P10635). Description: Cytochrome P450 Family 2 Subfamily D Member 6 (CYP2D6) small molecule antagonists: luciferase reporter qHTS assay (AID 1671196). Also: nearly all actives have a fitted effect of over 50% in size. Also: potency is read from the fitted curve at half-maximal effect. The method, boiled down:
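Inhibition of CYP2D6 was gauged by loss of luminescence, since light produced tracks the luciferin generated from a proluciferin substrate. A 10 min room-temperature preincubation preceded 1 h NADPH-supported turnover.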

For experiment [15], the target named is Acetylcholinesterase (Homo sapiens) (UniProt P22303). Description: Acetylcholinesterase (AChE) small molecule antagonists: fluorescence cell-based qHTS assay (AID 1347398; calls by dose curve; also: nearly all actives have a fitted effect of over 50% in size). The following applies: Potency: AChE activity; outcome: AChE activity. The method in brief: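 Thiocholine generated from acetylthiocholine by SH-SY5Y cell AChE is detected with Thiolite Green (Ex/Em 490/520 nm) after 40 min at room temperature, following 30 min compound pretreatment at 37 C.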

Experiment [16] is described as follows: Caspase-3/7 induction in CHO-K1 cells by small molecules, qHTS cell viability counter screen (AID 1346979). Also: nearly all actives have a fitted effect of over 35% in size. The method, boiled down:
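To flag cytotoxic compounds, treated CHO-K1 wild-type cells were given CellTiter-Fluor at 16hr and read fluorescently after 1hr at 37C; the caspase-3/7 luminescence was measured in these same wells.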

Experiment [17] addresses Nuclear receptor subfamily 1 group I member 2 (Rattus norvegicus) (UniProt Q9R1A7). Description: Rat pregnane X receptor (rPXR) activation by small molecules, qHTS assay (AID 1346983). Also: nearly all actives have a fitted effect of over 20% in size. The following applies: rPXR luciferase reporter cells, One-Glo luminescence, 24 h; stronger effect = higher value. The method, boiled down:
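Cell-based rPXR luciferase reporter assay, 2,000 cells per well, rested 5hr at 37 C before compound addition in DMSO, then 24 hr at 37 C. One-Glo reagent was added and luminescence read after 30 min at room temperature.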

The target in experiment [18] is Nuclear receptor subfamily 1 group I member 2 (Homo sapiens) (UniProt O75469). Description: Human pregnane X receptor (PXR) activation by small molecules, qHTS assay (AID 1346985). Also: nearly all actives have a fitted effect of over 40% in size. The method, boiled down:
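DPX-2 cells (HepG2 co-transfected with a PXR response element and a CYP3A4-promoter luciferase construct) were seeded at 2,000 per well, rested 5 hr at 37C, then exposed to DMSO-dissolved compounds for 24 hr. Activation was read as luciferase luminescence.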

Unmarked numbers belong to inactive results. Results filed as inconclusive are left out. The source made the active and inactive calls. Unless noted, calls follow the shape of the dose curve; as a rule, active = well fitted curve in the direction sought with a large enough effect in the repeat runs; inconclusive = weak or mixed curves; inactive = no such curve, though single readings can be large; an effect the other way counts as inactive or inconclusive.
% is scaled to controls: 0 for no effect and ±100 for the full control effect.

Cytochrome P450 2C9 (Homo sapiens), sequence (P11712 whole entry, looked up): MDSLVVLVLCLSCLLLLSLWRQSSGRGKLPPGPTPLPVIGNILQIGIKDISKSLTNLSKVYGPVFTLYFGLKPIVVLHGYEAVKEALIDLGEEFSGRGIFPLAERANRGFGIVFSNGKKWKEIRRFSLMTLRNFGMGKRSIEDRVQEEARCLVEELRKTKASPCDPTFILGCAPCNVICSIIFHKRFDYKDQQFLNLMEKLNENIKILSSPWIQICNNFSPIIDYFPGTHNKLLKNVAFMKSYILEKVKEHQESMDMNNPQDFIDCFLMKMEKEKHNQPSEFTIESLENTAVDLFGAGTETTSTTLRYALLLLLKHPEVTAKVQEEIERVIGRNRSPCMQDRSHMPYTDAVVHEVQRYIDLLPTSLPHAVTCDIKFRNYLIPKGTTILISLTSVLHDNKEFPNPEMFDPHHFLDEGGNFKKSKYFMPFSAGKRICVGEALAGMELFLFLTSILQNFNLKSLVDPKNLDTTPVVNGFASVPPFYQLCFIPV
Cytochrome P450 3A4 (Homo sapiens), sequence (P08684 whole entry, looked up): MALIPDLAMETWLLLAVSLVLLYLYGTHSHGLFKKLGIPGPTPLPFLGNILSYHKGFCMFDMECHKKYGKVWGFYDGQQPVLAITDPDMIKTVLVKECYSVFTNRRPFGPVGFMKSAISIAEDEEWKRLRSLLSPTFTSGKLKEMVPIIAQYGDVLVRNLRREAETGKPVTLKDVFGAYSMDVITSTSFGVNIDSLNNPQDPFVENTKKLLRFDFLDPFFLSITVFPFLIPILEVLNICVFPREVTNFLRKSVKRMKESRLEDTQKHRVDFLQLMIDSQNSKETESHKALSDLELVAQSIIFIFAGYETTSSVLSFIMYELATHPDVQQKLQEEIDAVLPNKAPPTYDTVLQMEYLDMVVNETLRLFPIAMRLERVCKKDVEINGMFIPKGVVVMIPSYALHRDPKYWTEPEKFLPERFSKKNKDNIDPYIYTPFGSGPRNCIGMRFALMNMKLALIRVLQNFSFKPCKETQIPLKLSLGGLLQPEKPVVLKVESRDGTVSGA
Cytochrome P450 2C19 (Homo sapiens), sequence (P33261 whole entry, looked up): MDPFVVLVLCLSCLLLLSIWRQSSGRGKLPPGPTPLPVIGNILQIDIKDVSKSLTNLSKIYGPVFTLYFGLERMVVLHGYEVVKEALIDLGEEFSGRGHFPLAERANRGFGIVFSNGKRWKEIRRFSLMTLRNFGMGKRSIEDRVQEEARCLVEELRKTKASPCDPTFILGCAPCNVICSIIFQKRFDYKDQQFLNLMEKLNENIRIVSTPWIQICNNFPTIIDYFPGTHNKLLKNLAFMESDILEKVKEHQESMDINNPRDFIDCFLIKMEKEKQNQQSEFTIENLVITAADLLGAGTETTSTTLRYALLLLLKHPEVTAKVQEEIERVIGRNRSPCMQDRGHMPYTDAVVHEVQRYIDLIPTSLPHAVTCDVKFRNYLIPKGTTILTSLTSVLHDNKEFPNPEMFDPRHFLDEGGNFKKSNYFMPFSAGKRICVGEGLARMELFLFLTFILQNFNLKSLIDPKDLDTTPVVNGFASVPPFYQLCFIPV
Cytochrome P450 1A2 (Homo sapiens), sequence (P05177 whole entry, looked up): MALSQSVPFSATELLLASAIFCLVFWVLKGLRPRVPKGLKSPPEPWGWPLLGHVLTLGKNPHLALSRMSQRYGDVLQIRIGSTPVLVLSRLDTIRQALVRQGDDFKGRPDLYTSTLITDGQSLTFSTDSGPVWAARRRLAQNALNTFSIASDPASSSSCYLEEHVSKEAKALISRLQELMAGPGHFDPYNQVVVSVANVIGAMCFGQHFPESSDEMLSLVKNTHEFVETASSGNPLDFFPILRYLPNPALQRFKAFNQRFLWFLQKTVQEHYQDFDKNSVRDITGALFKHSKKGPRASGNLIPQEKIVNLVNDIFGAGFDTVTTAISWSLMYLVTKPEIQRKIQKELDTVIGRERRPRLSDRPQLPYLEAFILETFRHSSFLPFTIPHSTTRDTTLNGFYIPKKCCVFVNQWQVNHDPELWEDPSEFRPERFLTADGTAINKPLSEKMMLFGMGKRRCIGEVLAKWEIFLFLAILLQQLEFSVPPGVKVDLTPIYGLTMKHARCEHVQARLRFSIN
Nuclear receptor subfamily 1 group I member 2 (Homo sapiens), sequence (O75469 whole entry, looked up): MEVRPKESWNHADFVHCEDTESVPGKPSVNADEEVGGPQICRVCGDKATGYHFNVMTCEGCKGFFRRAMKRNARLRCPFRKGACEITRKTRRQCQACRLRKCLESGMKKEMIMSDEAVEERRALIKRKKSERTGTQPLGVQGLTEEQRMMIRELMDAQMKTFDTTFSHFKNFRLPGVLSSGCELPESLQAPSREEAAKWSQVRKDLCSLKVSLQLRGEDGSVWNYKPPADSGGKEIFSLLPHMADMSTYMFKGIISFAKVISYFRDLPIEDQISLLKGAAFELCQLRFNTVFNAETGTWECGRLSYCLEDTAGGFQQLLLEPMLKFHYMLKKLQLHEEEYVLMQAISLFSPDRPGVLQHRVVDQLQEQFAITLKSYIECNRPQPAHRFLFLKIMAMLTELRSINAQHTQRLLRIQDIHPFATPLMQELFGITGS
Voltage-gated inwardly rectifying potassium channel KCNH2 (Homo sapiens), sequence (Q12809 whole entry, looked up): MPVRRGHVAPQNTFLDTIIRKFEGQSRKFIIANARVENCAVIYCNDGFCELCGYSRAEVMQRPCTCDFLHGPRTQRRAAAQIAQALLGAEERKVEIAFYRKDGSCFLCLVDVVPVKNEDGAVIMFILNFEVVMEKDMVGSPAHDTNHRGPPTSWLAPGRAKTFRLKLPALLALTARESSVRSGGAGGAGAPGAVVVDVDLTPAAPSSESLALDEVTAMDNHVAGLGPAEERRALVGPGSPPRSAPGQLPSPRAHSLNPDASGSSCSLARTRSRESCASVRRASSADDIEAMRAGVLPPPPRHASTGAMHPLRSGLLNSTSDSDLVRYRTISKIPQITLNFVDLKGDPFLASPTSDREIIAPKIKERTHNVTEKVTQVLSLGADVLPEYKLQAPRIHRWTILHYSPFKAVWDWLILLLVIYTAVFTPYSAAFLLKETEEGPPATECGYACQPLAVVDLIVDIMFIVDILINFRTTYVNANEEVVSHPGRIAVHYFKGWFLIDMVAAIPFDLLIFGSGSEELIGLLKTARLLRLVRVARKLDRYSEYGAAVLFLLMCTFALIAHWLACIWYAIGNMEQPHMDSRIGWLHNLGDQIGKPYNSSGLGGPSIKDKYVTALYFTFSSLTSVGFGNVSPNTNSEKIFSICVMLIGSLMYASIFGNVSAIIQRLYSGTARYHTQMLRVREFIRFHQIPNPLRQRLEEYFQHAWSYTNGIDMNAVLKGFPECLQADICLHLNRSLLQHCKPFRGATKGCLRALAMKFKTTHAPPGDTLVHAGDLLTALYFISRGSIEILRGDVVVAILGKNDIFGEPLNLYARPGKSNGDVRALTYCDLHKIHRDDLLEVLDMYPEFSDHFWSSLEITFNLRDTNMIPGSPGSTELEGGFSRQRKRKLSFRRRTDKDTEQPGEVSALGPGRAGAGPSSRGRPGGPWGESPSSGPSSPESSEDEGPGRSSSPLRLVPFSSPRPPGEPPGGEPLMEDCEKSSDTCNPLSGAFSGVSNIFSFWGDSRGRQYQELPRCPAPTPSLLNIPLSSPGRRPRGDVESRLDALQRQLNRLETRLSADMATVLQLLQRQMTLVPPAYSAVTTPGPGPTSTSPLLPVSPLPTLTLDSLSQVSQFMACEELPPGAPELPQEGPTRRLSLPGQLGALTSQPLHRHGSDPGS
Cytochrome P450 2D6 (Homo sapiens), sequence (P10635 whole entry, looked up): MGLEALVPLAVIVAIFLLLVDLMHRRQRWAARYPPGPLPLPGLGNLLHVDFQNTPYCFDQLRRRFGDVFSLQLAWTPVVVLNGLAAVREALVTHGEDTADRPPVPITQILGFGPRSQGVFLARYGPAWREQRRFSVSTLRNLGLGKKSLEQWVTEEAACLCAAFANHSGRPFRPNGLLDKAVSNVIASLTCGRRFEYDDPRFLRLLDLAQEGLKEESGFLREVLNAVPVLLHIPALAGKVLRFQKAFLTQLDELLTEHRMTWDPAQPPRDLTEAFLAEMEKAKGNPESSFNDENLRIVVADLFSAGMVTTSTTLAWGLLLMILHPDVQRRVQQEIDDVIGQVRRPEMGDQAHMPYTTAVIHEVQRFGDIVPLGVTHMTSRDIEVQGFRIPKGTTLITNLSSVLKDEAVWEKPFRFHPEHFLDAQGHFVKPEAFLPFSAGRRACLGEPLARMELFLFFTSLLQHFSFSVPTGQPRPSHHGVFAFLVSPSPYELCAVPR
Acetylcholinesterase (Homo sapiens), sequence (P22303 whole entry, looked up): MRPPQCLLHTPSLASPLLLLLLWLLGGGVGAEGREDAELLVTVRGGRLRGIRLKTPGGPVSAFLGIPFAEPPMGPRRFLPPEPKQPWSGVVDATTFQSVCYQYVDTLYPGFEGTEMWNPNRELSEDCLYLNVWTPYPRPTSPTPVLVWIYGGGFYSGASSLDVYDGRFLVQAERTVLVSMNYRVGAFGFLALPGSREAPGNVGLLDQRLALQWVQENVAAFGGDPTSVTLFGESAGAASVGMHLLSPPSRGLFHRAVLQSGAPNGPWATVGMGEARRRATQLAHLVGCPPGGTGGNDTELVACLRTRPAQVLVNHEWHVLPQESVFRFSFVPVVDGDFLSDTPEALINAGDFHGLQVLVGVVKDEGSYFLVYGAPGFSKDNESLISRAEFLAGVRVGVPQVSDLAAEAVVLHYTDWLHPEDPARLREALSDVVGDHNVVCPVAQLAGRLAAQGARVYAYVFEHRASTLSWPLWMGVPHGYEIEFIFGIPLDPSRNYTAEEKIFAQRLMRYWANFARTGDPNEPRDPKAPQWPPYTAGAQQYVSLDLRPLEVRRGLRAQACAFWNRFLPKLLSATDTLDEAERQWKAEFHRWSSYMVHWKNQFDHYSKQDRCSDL

On to `Oc1ccc2c3c1O[C@H]1[C@@H](O)C=C[C@H]4[C@@H](C2)NCC[C@@]341`, for which the Potency result in experiment [1], in [4], in [5], in experiment [6], in experiment [7] and in [8] was “inactive” in each case. The Potency entry in experiment [9] was “inactive”. In addition, the compound was classed as inactive in [2] and in experiment [3].
Take `O=c1[nH]oc2c1CCNC2`: the Potency result in experiment [1], in experiment [4], in [10], in experiment [11], in experiment [12] and in [13] was “inactive” in each case. Moreover, the Potency entry in experiment [14], in experiment [5], in experiment [6], in [7] and in [9] was “inactive” throughout. For the same compound, the compound was classed as inactive in experiment [2] and in experiment [3].
In the case of `CC(C)[C@]12CC(=O)[C@H](C)[C@H]1C2`, the Potency entry in experiment [1], in experiment [4], in experiment [10], in experiment [11], in [15] and in experiment [13] was “inactive” in each case. The Potency result in experiment [14], in experiment [5], in experiment [6], in [7], in [8] and in [9] was “inactive” in each case. Besides, the compound was classed as inactive in experiment [2] and in experiment [3].
Take `Cl/C=C/CCl`: the Potency entry in experiment [1], in [4], in experiment [10], in [11], in [12] and in [15] was “inactive” in each case. The Potency entry in experiment [13], in experiment [5], in [6], in experiment [8] and in experiment [9] was “inactive” in each case. For the same compound, the result in experiment [2] and in experiment [3] was inactive.
For `COC1=CC(=O)O[C@@H](/C=C/c2ccccc2)C1`, the Potency entry in experiment [1], in experiment [4], in [11], in experiment [12], in experiment [15] and in [13] was “inactive” throughout. In [9], the Potency result was “inactive”. Besides, the compound was classed as inactive in experiment [2] and in experiment [3]. Further, the Potency in experiment [10] was 24.7 µM (active); in experiment [5], 5.72 µM (active); in experiment [6], 32.2 µM (active); in [7] it was 28.7 µM (active).
Regarding `Oc1ccc(Cc2ccc(O)cc2)cc1`, the Potency result in experiment [1], in [16], in experiment [4], in experiment [11], in experiment [12] and in [15] was “inactive” in each case. In addition, the Potency result in [13], in [5], in experiment [6], in experiment [8] and in experiment [9] was “inactive” each time. Further, the compound was classed as inactive in experiment [2] and in [3]. Besides, the Potency in experiment [10] was 54.9 µM (active).
On to `CC(C)(N)Cc1ccc(Cl)cc1`, for which the Potency entry in experiment [1], in experiment [16], in [4], in experiment [10], in experiment [18] and in experiment [11] was “inactive” in each case. The Potency result in experiment [15], in experiment [13], in [5], in experiment [6] and in experiment [9] was “inactive” each time. The compound was classed as inactive in experiment [2] and in [3]. The max activation in experiment [17] is -1.44%. Also, the Potency was 3.09 µM (active) in experiment [14] and 24.5 µM (active) in [7].
